Screening data as filed in PubChem BioAssay.
A selection: hits, their analogues and other compounds. The true share with any hit is near 10%.
HEK cytotox: cytotoxic compounds in HEK 293 cells. HEK 293 viability, ATP luminescence (CellTiter-Glo), 48-72 h. Potency, µM (titrated, usually from 115 µM), inactives show top-dose activity change, negative = cytotoxicity, most hits filed as inhibitors. 94,000 compounds, 6.6% hits; note: nearly all actives have a fitted effect of over 60% in size
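Cytotoxicity was scored by loss of ATP-coupled luminescence (CellTiter-Glo) in HEK 293 cells. Compound treatment ran 48 or 72 hr at 37 degree Celsius, 5% CO2, 95% humidity.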
NIH3T3 tox: cytotoxic compounds in NIH 3T3 cells. NIH 3T3 viability, CellTiter-Glo ATP luminescence, 48-72 h. Potency, µM (highest dose often 96.7 µM), without a hit: at the highest dose activity change, negative = cytotoxicity, actives largely listed as inhibitors. 94,000 compounds, 4.3% hits; note: nearly all actives have a fitted effect of over 55% in size
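Viability of NIH 3T3 cells after 48 or 72 hr compound treatment at 37 °C was assessed by CellTiter-Glo, with luminescence imaged following a 10 min room-temperature step.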
GPT2 inh: blocks human glutamate pyruvate transaminase 2; Q8TD30; AID 1671188; Potency, µM (top dose mostly 57.7 µM), inactives show at the highest dose activity change, negative = inhibition, most hits filed as inhibitors; Recombinant GPT2, coupled pyruvate oxidase/HRP Amplex Red fluorescence; 100,000 compounds, 0.25% hits; note: nearly all actives have a fitted effect of over 60% in size
Target sequence (Q8TD30 whole entry, looked up): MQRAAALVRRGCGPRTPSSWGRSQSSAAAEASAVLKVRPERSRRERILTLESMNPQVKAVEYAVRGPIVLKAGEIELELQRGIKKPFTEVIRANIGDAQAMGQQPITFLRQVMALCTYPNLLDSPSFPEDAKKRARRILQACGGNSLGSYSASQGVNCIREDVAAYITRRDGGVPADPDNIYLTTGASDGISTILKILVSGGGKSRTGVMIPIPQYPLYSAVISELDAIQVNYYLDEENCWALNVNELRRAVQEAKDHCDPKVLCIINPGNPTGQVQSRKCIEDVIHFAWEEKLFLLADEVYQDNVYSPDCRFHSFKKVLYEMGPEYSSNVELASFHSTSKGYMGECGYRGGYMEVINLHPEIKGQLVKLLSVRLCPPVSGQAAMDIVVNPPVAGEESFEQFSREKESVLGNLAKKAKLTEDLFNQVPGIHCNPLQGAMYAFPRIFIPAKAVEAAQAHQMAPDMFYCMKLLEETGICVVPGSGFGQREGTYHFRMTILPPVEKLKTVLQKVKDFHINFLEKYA
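Inhibition is scored from Amplex Red fluorescence generated when pyruvate oxidase and HRP act on pyruvate released by GPT2. Reactions contain 10ng/uL enzyme, 250uM a-KG and 2mM L-alanine and run 30 min at room temperature.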
FLuc inh: blocks purified firefly luciferase enzyme activity; P08659; Potency, µM (titrated, usually from 115 µM), actives largely listed as inhibitors; 76,000 compounds, 2.5% hits; purified P. pyralis luciferase, luminescence, biochemical; note: nearly all actives have a fitted effect of over 65% in size
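Purified P. pyralis luciferase (10nM final) in 50mM Tris acetate pH 7.5, 10mM Mg acetate, 0.01% Tween-20, 0.05% BSA with 10uM D-luciferin and 10uM ATP. Compounds titrated qHTS. Luminescence imaged on CCD.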
hNpr1 antagonist: human Npr1 receptor antagonism. AID 1347048. Potency, µM (titrated, usually from 46.3 µM), inactives show at the highest dose activity change, negative = inhibition, hits mostly inhibitors. P16066. 76,000 compounds, 1.6% hits. HEK293 hNpr1 GloSensor cGMP, ANP-stimulated luminescence; calls by dose curve; note: nearly all actives have a fitted effect of over 60% in size
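Compound pre-incubated 30 min at room temperature on GloSensor-loaded HEK293 cells stably carrying hNpr1 and the pGS-40F cGMP biosensor. Stimulation uses hNppA at 0.1 nM final; luminescence is taken at baseline and 20 min post-agonist.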
Starred values were filed as active, the others as inactive; [ ] = remark or other dose. Unless noted, calls come from the whole dose curve; as a rule, active = well fitted curve in the direction sought with a large enough effect; inconclusive = small, poorly fitted or top-dose-only effect, or another doubt; inactive = no such curve, though single readings can be large; an effect the other way counts as inactive or inconclusive. % is set by controls: 0 for no effect and ±100 for the full control effect; potency is the fitted concentration of half-maximal effect.

`O=C(NCCc1ccc(Cl)cc1)c1nc(-c2ccc(Cl)cc2Cl)c2cnccn12` gave HEK cytotox inconclusive, NIH3T3 tox -26% and GPT2 inh -1%.
`COc1ccc(CC(=O)N2CCC3(CC2)CC(c2cccc(C(F)(F)F)c2)=NO3)cc1` gave HEK cytotox 40µM* and NIH3T3 tox inconclusive.
Screening Cc1ccccc1C(=O)N1CCC[C@@H]1C(=O)N1CCCC(c2nc3ccncc3[nH]2)C1 (stereo not given in full) returned HEK cytotox inactive, NIH3T3 tox -21% and GPT2 inh 1%.
`NC(=O)c1cccnc1OC1CCN(C(=O)c2ccoc2)C1` (stereo not given) gave HEK cytotox -3%, NIH3T3 tox -7%, GPT2 inh -7%, FLuc inh inactive and hNpr1 antagonist 2%.
CC1(c2noc(-c3ccccn3)n2)CCN(C(=O)CCCc2nc3ccccc3s2)CC1 was read as HEK cytotox 40µM*, NIH3T3 tox inconclusive, GPT2 inh 5%, FLuc inh inactive and hNpr1 antagonist inconclusive.
For O=C(C1CCN(Cc2ccccc2-c2ccccc2F)CC1)N1CCN(Cc2ccccc2)CC1 the results were HEK cytotox 35µM* and NIH3T3 tox 25µM*.
For Cc1ncsc1C(=O)N1CCCC(CCc2ccc(F)cc2F)C1 (stereo not given) the results were HEK cytotox 89µM*, NIH3T3 tox inconclusive, GPT2 inh inconclusive, FLuc inh inactive and hNpr1 antagonist -22%.
COc1ccc(-c2cc(-c3c(C)noc3C)c3cncn3c2)cc1OC was read as HEK cytotox inconclusive, NIH3T3 tox 22µM*, GPT2 inh inconclusive, FLuc inh inactive and hNpr1 antagonist -6%[70.6 µM].
`COc1ccc(-c2cc3c(cn2)CN(CCc2ccccc2)CCN3)cc1OC` gave HEK cytotox 63µM*, NIH3T3 tox 40µM*, GPT2 inh -6%[88.5 µM], FLuc inh 71µM* and hNpr1 antagonist -19%[70.6 µM].
Screening O=C(c1ccc2nc[nH]c2c1)N1CCC(Oc2ccccc2-c2nc(C3CC3)no2)C1 (stereo not given) returned HEK cytotox inconclusive, NIH3T3 tox inconclusive and GPT2 inh -2%.
`CC(C#N)C(C)O[C@@H]1O[C@H](CO)[C@@H](O)[C@H](O)[C@H]1O` (stereo not given in full) gave GPT2 inh inactive.
Screening O=C(NCc1ccc(F)cc1)C1CCCCN1Cc1ccc(-c2cccs2)cc1 (stereo not given) returned HEK cytotox inconclusive, NIH3T3 tox inconclusive and GPT2 inh -12%.
Screening Cc1cc(=O)n(CC(=O)Nc2ccccc2)c(N2CCc3ccccc3C2)n1 returned HEK cytotox 32µM*, NIH3T3 tox inconclusive, GPT2 inh -6%, FLuc inh inactive and hNpr1 antagonist -17%.
For COc1ccc2[nH]c3c(c2c1)CCNC31CCN(C(=O)c2ccc(OC)c(F)c2)CC1 the results were HEK cytotox inconclusive, NIH3T3 tox inconclusive, GPT2 inh inactive, FLuc inh inactive and hNpr1 antagonist -9%.
For COc1ccccc1Nc1ccnc(N2CCN(C(=O)c3ccccc3Cl)CC2)n1 the results were HEK cytotox inconclusive, NIH3T3 tox 40µM* and GPT2 inh inactive.
For c1ccc(CCN2CCNc3cc(N4CCN(c5ccccn5)CC4)ncc3C2)cc1 the results were HEK cytotox 50µM*, NIH3T3 tox 28µM*, GPT2 inh -3%[88.5 µM], FLuc inh inactive and hNpr1 antagonist -4%[70.6 µM].
COc1cccc(-c2ccc(CN3CCCC3C(=O)NCc3ccccc3)cc2)c1 (stereo not given) was read as HEK cytotox 40µM*, NIH3T3 tox 40µM* and GPT2 inh inconclusive.
Screening Cc1ccc(S(=O)(=O)N[C@H]2CO[C@H]3[C@@H]2OC[C@@H]3Nc2nccc(C(C)(C)C)n2)cc1 returned HEK cytotox 25µM*, NIH3T3 tox inconclusive, GPT2 inh -6%[88.5 µM], FLuc inh inconclusive and hNpr1 antagonist 3.5µM*.
Screening COc1cc(OC)cc(C(=O)N2CCCN(c3cc(-c4ccc(C)c(C)c4)[nH]n3)CC2)c1 returned HEK cytotox inconclusive, NIH3T3 tox inconclusive, GPT2 inh inconclusive, FLuc inh inactive and hNpr1 antagonist -15%.
For O=C(N[C@H]1CO[C@H]2[C@@H]1OC[C@@H]2Nc1nccc(-c2ccc(-c3ccccc3)cc2)n1)c1ccc2c(c1)OCO2 the results were HEK cytotox 0%, NIH3T3 tox -6%, GPT2 inh inactive, FLuc inh inactive and hNpr1 antagonist -2%.
COc1cc(F)ccc1-c1cc(-c2c(C)noc2C)cc2c1C(=O)N(C)C2=O was read as HEK cytotox inconclusive, NIH3T3 tox inconclusive, GPT2 inh -8%[88.5 µM], FLuc inh inactive and hNpr1 antagonist 0%[70.6 µM].
COc1ccc(NC(=O)c2cc3c(n2C)CCN(Cc2ccc(F)cc2)C3)cc1 was read as HEK cytotox inconclusive, NIH3T3 tox inconclusive, GPT2 inh 0%, FLuc inh inconclusive and hNpr1 antagonist -3%.
Screening COc1ccc(-c2cc3c(=O)n(CCNC(=O)c4ccccc4C)ccn3n2)cc1 returned HEK cytotox inconclusive, NIH3T3 tox -21%, GPT2 inh -3%, FLuc inh 10µM* and hNpr1 antagonist -15%.
CN1CCC(C2CCN(S(=O)(=O)c3cc(F)ccc3F)C2)CC1 (stereo not given) was read as HEK cytotox -23%, NIH3T3 tox -22%, GPT2 inh 3%, FLuc inh inactive and hNpr1 antagonist -14%.
Screening CCC1(O)CCC12CCN(C(=O)CCc1ccc(OC)cc1)CC2 (stereo not given) returned HEK cytotox inactive, NIH3T3 tox -2% and GPT2 inh 1%.
Screening Cc1ccc(Cn2cc(-c3ccncc3)cc2C(=O)NC2CC2)cc1 returned HEK cytotox inconclusive, NIH3T3 tox inconclusive, GPT2 inh inconclusive, FLuc inh 45µM* and hNpr1 antagonist -9%.
For CCOc1cccc(NC(=O)c2cc(-c3ccc(C(F)(F)F)cc3)nc3c2cnn3C)c1 the results were HEK cytotox -23% and NIH3T3 tox inconclusive.
`O=C(c1cc(CN2CCOCC2)on1)N1CCC2(CC1)NCCc1c2[nH]c2ccccc12` gave HEK cytotox 32µM*, NIH3T3 tox -25%, GPT2 inh 1%, FLuc inh inactive and hNpr1 antagonist 8%.
`COc1cccc(NC(=O)c2cc(-c3ccccc3C(F)(F)F)nc3c2cnn3C)c1` gave HEK cytotox 22µM* and NIH3T3 tox inconclusive.
For c1ccc(-c2noc(-c3nc(-c4ccccn4)no3)n2)cc1 the results were HEK cytotox -6%, NIH3T3 tox -25%, GPT2 inh inactive, FLuc inh inactive and hNpr1 antagonist 0%.
For Cc1nn(-c2ccccn2)c(C)c1[C@@H]1C=C[C@@H](NC(=O)CCC(=O)O)C1 the results were HEK cytotox -23%[172 µM], NIH3T3 tox -9%[174 µM], GPT2 inh inactive, FLuc inh inactive and hNpr1 antagonist 0%[70.6 µM].
Screening O[C@H]1CCCC[C@@H]1NC1CCN(c2nc3ccc(Cl)cc3s2)CC1 returned HEK cytotox 22µM*, NIH3T3 tox 10µM*, GPT2 inh -3%, FLuc inh inconclusive and hNpr1 antagonist inconclusive.
